Assay outcomes (PubChem)
This is a sample that favours compounds with a hit; in the whole collection about 2.4% have one here.
D2 ag-1 – Beta-Arrestin HTS for Positive Allosteric Modulators of the Human D2 Dopamine Receptor: Agonists; activation, % (concentration not given with the values); hit rate 0.084% among 360,000; D(2) dopamine receptor (Homo sapiens), P14416; DiscoveRx PathHunter D2 beta-arrestin, luminescence, 90 min; 100% = 57 uM dopamine signal; in the data active = activation above about 40%; inconclusive = between about 15% and that limit
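Agonist mode: compounds alone added to overnight-plated D2 PathHunter cells for 90 min at 37 C, with 57 uM final dopamine (EC100) defining full response. Beta-arrestin recruitment detected by chemiluminescent reagent, read after 1 h at ambient temperature.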
D2 ag-2 – HTS Assay for Allosteric Agonists of the Human D2 Dopamine Receptor: Primary Screen for Agonists; D(2) dopamine receptor (Homo sapiens), P14416; HEK293 T-REx D2 cells, calcium flux agonist mode; activation, % at 2 µM; hit rate 0.53% among 340,000; AID 485358, 2010;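 active = activation over 3 SD above normal in the single-dose calcium agonist read, cut at about 30% in these data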; also: 0% is about no effect
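In this primary screen, compounds producing a positive calcium signal within 180 s of addition to tetracycline-induced, force-coupled HEK293 Trex D2 cells are flagged; cells are dye-loaded with a no-wash calcium kit beforehand.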
D2 PAM-1 – Beta-Arrestin HTS for Positive Allosteric Modulators of the Human D2 Dopamine Receptor: Potentiators; potentiation, % (no concentration beside the values); DiscoveRx D2 beta-arrestin cells, luminescence, 90 min; 100% = 57 uM dopamine signal; AID 624464, 2012; hit rate 0.23% among 360,000; in the data active = potentiation above about 50%; inconclusive = mostly about 30% to 49%
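PathHunter D2 cells, attached overnight at 37 deg C, received compound in DMSO plus dopamine at EC20 (50 nM final) for 90 min at 37 deg C. Beta-arrestin recruitment was read as luminescence after 1 h with detection reagent at ambient temperature.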
D2 PAM-2 – HTS Assay for Positive Allosteric Modulators of the Human D2 Dopamine Receptor: Primary Screen for Potentiators. AID 485347, 2010. hit rate 0.34% among 340,000. HEK293 T-REx D2, calcium flux, EC20 dopamine potentiation. potentiation, % at 10 µM;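 active = potentiation over 3 SD above the plate norm, cut at about 30% in these data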; also: 0% is about no effect
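Tetracycline-induced HEK293 T-REx cells force-coupled to calcium signalling expressed D2; compounds were pin-added after a 10 s baseline, read kinetically 180 s, then an EC20 dopamine challenge followed with a further 180 s calcium read.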
D2 antagonist – HTS Assay for Allosteric Antagonists of the Human D2 Dopamine Receptor: Primary Screen for Antagonists; HEK293 TREx D2 cells, calcium flux, dopamine EC80; inhibition, % at 10 µM; hit rate 2% among 340,000; AID 485344, 2010; in the data active = inhibition above about 30%; inactive = below that, where a call was filed; also: 0% is about no effect
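Tetracycline-induced HEK293 TREx cells expressing D2 receptor forced-coupled to calcium signalling, loaded with no-wash calcium dye. Compounds added and calcium flux read 180 s, then dopamine added at EC80 and read a further 180 s.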
D3 ag – qHTS of D3 Dopamine Receptor Agonist: D3 Dopamine Receptor B-arrestin Agonist Confirmatory Assay; Potency, µM (series often up to 76.9 µM), for the others: at the highest dose activation, hits mostly activators; hit rate 4% among 2,300; DiscoveRx D3 beta-arrestin cells, luminescence, 90 min; shares compounds with D2 ag-2;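 also: potency is read from the fitted curve at half-maximal effect; 100% = dopamine control response; nearly all actives have a fitted effect of over 70% in size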
Target sequence (P35462 whole entry, looked up): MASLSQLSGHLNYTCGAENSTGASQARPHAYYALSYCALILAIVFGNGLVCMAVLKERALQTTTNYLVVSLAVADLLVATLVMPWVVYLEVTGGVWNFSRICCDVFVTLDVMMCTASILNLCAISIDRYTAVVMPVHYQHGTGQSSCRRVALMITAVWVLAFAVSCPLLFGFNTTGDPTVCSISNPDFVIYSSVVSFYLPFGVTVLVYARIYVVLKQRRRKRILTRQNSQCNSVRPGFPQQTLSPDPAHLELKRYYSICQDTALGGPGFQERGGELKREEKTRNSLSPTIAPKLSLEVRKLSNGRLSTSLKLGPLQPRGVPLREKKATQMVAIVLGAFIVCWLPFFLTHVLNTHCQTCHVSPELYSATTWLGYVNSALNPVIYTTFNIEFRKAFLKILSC
D2 ag-3 – qHTS of D3 Dopamine Receptor Agonist: D2 Dopamine Receptor B-arrestin Agonist Counterscreen | shares compounds with D2 ag-2 | DiscoveRx PathHunter D2 beta-arrestin, luminescence, 90 min; response scale: percent relative to full dopamine signal | Potency, µM (highest dose often 76.9 µM), for inactives: top-dose activation, actives largely listed as activators | hit rate 5.9% among 2,300 | AID 720507, 2013; also: potency is read from the fitted curve at half-maximal effect; % of control where 0% means no effect; nearly all actives have a fitted effect of over 70% in size
An asterisk follows results filed as active; ? = inconclusive; / = no result shown; ! = not confirmed by another sample. Unless noted, calls follow the shape of the dose curve; as a rule, active = well fitted activation curve with a large enough effect; inconclusive = small, poorly fitted or top-dose-only effect; inactive = flat fitted curve, though single readings scatter.

SMILES	D2 ag-1	D2 ag-2	D2 PAM-1	D2 PAM-2	D2 antagonist	D3 ag	D2 ag-3
COc1ccc(C(=S)N2CCCC2)cc1	-0.1	-0.2	-7.2	42.8*	-27.4	/	/
CCC(C(=O)Nc1cc(C)ccc1C)n1c(=O)c(C(F)(F)F)nc2ccccc21 (centres undefined)	/	/	/	-3.2	/	/	/
OC(COc1cccc2ccccc12)CN1CCN(c2ccccc2)CC1 (centres undefined)	5.7	55.8*	-0.2	-22.6	65.0*	?	23.3%
COc1cccc(CNC(=O)CN2C(=O)COc3ccc(S(=O)(=O)Nc4ccccc4)cc32)c1	/	-0.2	/	-0.2	/	/	/
O=C(NCc1ccccc1)C1CCN(C(=O)c2cnn(-c3ccccc3)c2-n2cccc2)CC1	/	0.1	/	-0.3	/	/	/
COc1ccc(NC(=O)C(=O)NCCN2CCN(C(=O)c3ccco3)CC2)cc1	13.8	39.3*	20.2	-12.9	22.4	5.01µM*	22.8%
Cc1cc(C)c(C#N)c(N2CCN(Cc3ccccc3)CC2)n1	-0.4	0.7	-21.3	-26.8	73.8*	/	/
CCC(O)(CCN1CCCCC1)c1ccccc1 (centres undefined)	-2.6	-0.1	-14.0	-2.2	-3.6	/	/
O=C(Nc1ccc(F)cc1F)c1cc2c(=O)n3ccccc3nc2s1	/	/	/	17.7	/	/	/
COc1ccccc1N1CCN(c2nc3ccccc3n3cnnc23)CC1	/	0.2	/	1.9	/	/	/
COc1ccc(-n2c(O)c(/C=N/NS(=O)(=O)c3ccc(C)cc3)c3ccccc3c2=O)cc1OC	-3.6	20.4	-1.8	1.4	14.6	/	/
Cn1c(=O)[nH]c(=O)c2c1nc(CN1CCN(c3ccc(F)cc3)CC1)n2CCCc1ccccc1	0.1	-0.3	-16.3	-2.8	-10.2	/	/
O=C(NC(=S)NNC(=O)c1ccc(Cl)cc1Cl)c1cccnc1	2.4	0.9	-28.2	1.1	-0.5	/	/
COc1ccc(Cc2nc3ccc(C(=O)N4CCC[C@H]4CO)cc3o2)cc1	-0.6	2.4	0.2	-1.9	-8.1	/	/
CC(Sc1nc(-c2ccccc2)c(C#N)c(=O)[nH]1)C(=O)Nc1ccc(F)cc1 (centres undefined)	/	-1.7	/	12.0	/	/	/
Cn1c(SCC(=O)Nc2ccc3c(c2)CCC3)nnc1C1CC1	-1.9	-0.4	-16.2	-10.9	-9.1	/	/
COc1cccc2c1cc1c(=O)n(CC(=O)N3CCCCCC3)nc(C)n12	13.9	42.9*	7.7	-11.8	10.7	?	?
COc1ccc(Cc2nnc(NC(=O)c3c(-c4ccccc4)noc3C)s2)cc1	-3.2	-1.7	-2.1	34.2*	-18.4	/	/
c1ccc(SCCN2CCN(c3ccccc3)CC2)cc1	4.6	22.6	-35.4	-20.3	60.1*	-9.1%	9.8%
O=C(COc1ccccc1)Nc1nnc(S(=O)(=O)N2CCCCCC2)s1	-0.9	50.0*!	1.1	-27.0	-10.4	-1.4%	-0.6%
CN(c1ccc(OCC(=O)Nc2ccccc2C(=O)O)cc1)S(=O)(=O)c1ccc(Cl)cc1	2.4	/	62.2*	/	/	/	/
